Source: PubChem (National Center for Advancing Translational Sciences (NCATS))
Compounds with a hit are over-represented: about 17% of the library has one in this group of screens.
ClpP mod: qHTS Assay for Activators of ClpP; ATP-dependent Clp protease proteolytic subunit (Bacillus subtilis (strain 168)), P80244; purified B. subtilis ClpP, FRET peptide cleavage, 20 min; Potency, µM (top dose mostly 57.5 µM); 340,000 compounds, 1.9% hits; AID 651965, 2013; active = well fitted falling curve with a large enough effect; inconclusive = small, poorly fitted or top-dose-only effect; inactive = no such curve, though single readings can be large or run the other way; note: the source files actives as falling curves though it sought activators and does not explain the sign; nearly all actives have a fitted effect of over 65% in size
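ClpP 10 microg/mL final, pH 8 Tris/KCl buffer with BSA, glycerol, Tween-20; compound pinned in; FRET-FV substrate; RT 20 min; Ex320/Em430; ΔFRET vs ADEP 5.8 microM, DMSO, no enzyme.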
TDP1 cell CPT: qHTS for Inhibitors of human tyrosyl-DNA phosphodiesterase 1 (TDP1): qHTS in cells in presence of CPT | chicken DT40 Tdp1-/-;hTDP1 cells + 20 nM CPT, ATP luminescence, 48 h | Potency, µM (highest dose often 46.2 µM), actives largely listed as inhibitors | 420,000 compounds, 12% hits; note: nearly all actives have a fitted effect of over 55% in size
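Chicken DT40 Tdp1-/- cells stably complemented with human TDP1 were seeded at 400 cells/well in medium containing 20 nM camptothecin, exposed to pin-transferred compounds, and grown at 37 °C for at least 48 hr. Viability was read as ATP luminescence.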
TDP1 inh: qHTS Assay for Inhibitors of Tyrosyl-DNA Phosphodiesterase (TDP1); Potency, µM (series often up to 130 µM), usual class: inhibitors; Tyrosyl-DNA phosphodiesterase 1 (Homo sapiens), Q9NUW8; AID 485290, 2010; recombinant TDP1, AlphaScreen DNA substrate cleavage; 350,000 compounds, 0.28% hits; note: nearly all actives have a fitted effect of over 40% in size
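Recombinant human Tdp1 (E. coli-expressed, 1 nM final) preincubated with compounds 15 min at room temperature, then 5'-biotin/3'-phosphotyrosine-FITC DNA substrate (15 nM final) added for 5 min. AlphaScreen beads (10 ug/ml final) added 10 min; cleavage lowers signal.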
DT40 TDP1 no CPT: qHTS for Inhibitors of human tyrosyl-DNA phosphodiesterase 1 (TDP1): qHTS in cells in absence of CPT; DT40 Tdp1-/- hTDP1 cells, no CPT, ATP luminescence, 48 h; Potency, µM (top dose mostly 46.2 µM), usual class: inhibitors; 420,000 compounds, 15% hits; note: nearly all actives have a fitted effect of over 55% in size
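Stably hTDP1-transfected Tdp1-null chicken DT40 cells were treated with library compounds minus camptothecin and grown for at least 48 hr at 37 °C, after which cellular ATP was quantified by luminescence.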
Large screens that a line does not name were inactive. Unless noted, calls come from the whole dose curve; as a rule, active = well fitted curve in the direction sought with a large enough effect; inconclusive = small, poorly fitted or top-dose-only effect, or another doubt; inactive = no such curve, though single readings can be large; an effect the other way counts as inactive or inconclusive.

CC(C)COC(=O)NCCCOC(=O)Nc1ccccc1	TDP1 cell CPT inconclusive, DT40 TDP1 no CPT inconclusive
COc1ccc(C(=O)Nc2ccccc2)cc1[N+](=O)[O-]	none (no result: ClpP mod, TDP1 cell CPT, DT40 TDP1 no CPT)
COc1ccc(NC(=O)Cc2csc(COc3cccc(C)c3)n2)cc1OC	TDP1 cell CPT 18µM, DT40 TDP1 no CPT 26µM
CC(C)(C)OC(=O)C[C@H]1C/C=C\C[C@H](CC(=O)N(CCO)Cc2ccccc2)C(=O)N[C@@H](Cc2ccccc2)COC1=O	TDP1 cell CPT 16µM, DT40 TDP1 no CPT inconclusive
CN(C)c1cccc(C(=O)NCCCSc2ccccc2)c1	ClpP mod inconclusive, TDP1 cell CPT inconclusive
CC(C)CCC(C(=O)O)C(C)CC(=O)NC1CCCCC1 (stereo not drawn)	none
CCOC(=O)Cc1[nH]nc2c1C(C1C=CCCC1)C(C#N)=C(N)O2 (stereo not drawn)	TDP1 cell CPT inconclusive, DT40 TDP1 no CPT 23.1µM
Cc1cccc(Nc2nc(N)c([N+](=O)[O-])c(NCc3ccccc3)n2)c1	TDP1 cell CPT inconclusive, DT40 TDP1 no CPT inconclusive (no result: ClpP mod)
CCOc1cc(/C=C/C(=O)O)ccc1OCc1ccccc1	none
CCC(C)(C(=O)NC1CCCC1)N(Cc1ccco1)C(=O)c1ccccn1 (stereo not drawn)	none
N#Cc1ccc(CN(Nc2ccccc2)c2ccccc2)cc1	TDP1 cell CPT 18.4µM, DT40 TDP1 no CPT 20.6µM (no result: TDP1 inh)
CCOC(=O)CC1Sc2ccccc2NC1=S (stereo not drawn)	none (no result: ClpP mod)
CC1CCN(c2oc(-c3ccc(COc4ccccc4)o3)nc2C#N)CC1	ClpP mod 16µM, TDP1 cell CPT 21µM, DT40 TDP1 no CPT 10µM
C#CCCCO/N=C1/C[C@@H](O)[C@@H](O)[C@@H]2[C@@H]3C(=O)N(C[C@@H]4CCCO4)C(=O)[C@H]3CC[C@@H]12	none (no result: ClpP mod, TDP1 cell CPT, DT40 TDP1 no CPT)
CCc1ccc(CN(C)Cc2nc(-c3cccc(Cl)c3)no2)nc1	DT40 TDP1 no CPT inconclusive (no result: ClpP mod)
COCCN1Cc2cccc(C(=O)Nc3ccc(S(=O)(=O)N4CCOCC4)cc3)c2C1=O	none
CC(/C=C1\SC(=S)N(CCC(=O)Nc2ccc(O)cc2)C1=O)=C\c1ccccc1	TDP1 cell CPT 18.4µM, DT40 TDP1 no CPT 18.4µM
NC(=O)c1ccccc1NC(=O)Nc1cccc(Cl)c1Cl	TDP1 cell CPT 5.8µM, DT40 TDP1 no CPT 9.2µM
CN(CCO)C(=O)c1cn(C2CCN(Cc3ccc4ccccc4c3)CC2)nn1	none (no result: ClpP mod, TDP1 inh)
COc1ccc(Cl)cc1C1=CC(=O)C[C@H](c2ccc(F)cc2)C1	TDP1 cell CPT inconclusive, DT40 TDP1 no CPT inconclusive
CCCSCCCNC(=O)c1ccc(NC(=O)C2=CSCCO2)cc1	none
CSc1cccc(NC(=S)Nc2cc(C)ccc2C)c1	none (no result: ClpP mod)
CSCCC(C(=O)Nc1c(C)cccc1C)n1c(-c2cc(C)cs2)nc2ccccc21 (stereo not drawn)	TDP1 cell CPT inconclusive, DT40 TDP1 no CPT inconclusive (no result: TDP1 inh)
CCN(C(=O)COC(=O)c1cc([N+](=O)[O-])ccc1N1CCOCC1)c1ccccc1	TDP1 cell CPT inconclusive, DT40 TDP1 no CPT 15µM
CCOC(=O)c1ccc(N=c2sc(C(=O)OC)cc(=O)n2Cc2ccco2)cc1	TDP1 cell CPT 13µM, DT40 TDP1 no CPT 20.6µM
CCOC(=O)c1c(-c2ccc(C)cc2)csc1NC(=O)c1cc(-c2ccc(Cl)cc2)on1	none
O=C(COC(=O)[C@@H]1CC(O)CN1S(=O)(=O)c1ccc2c(c1)OCCO2)Nc1cc(F)ccc1F (stereo partly drawn)	none
COc1ccc(-c2nc(N)ncc2-c2csc(C)n2)c(O)c1OC	none (no result: ClpP mod)
Cc1ccc2nc(-c3ccc(NC(=O)CCN4C(=O)c5ccccc5C4=O)cc3)sc2c1	none
CC(C)Sc1ncc(Cl)c(C(=O)Nc2ccc(S(=O)(=O)N3CCCCC3)cc2)n1	TDP1 cell CPT 18µM, DT40 TDP1 no CPT 18µM
CN(C)C(=O)c1ccc(-c2ccc3ncnc(N(C)Cc4ccco4)c3c2)cc1	TDP1 cell CPT 5.8µM, DT40 TDP1 no CPT inconclusive (no result: ClpP mod, TDP1 inh)
COc1cc(/C=N/Nc2nc(N3CCCCC3)nc(N3CCCCC3)n2)ccc1OC(=O)c1ccco1	none (no result: ClpP mod, TDP1 cell CPT, DT40 TDP1 no CPT)
COc1cc(S(=O)(=O)Nc2ccc(C)cc2)ccc1N=Cc1c(C)[nH]n(-c2ccccc2)c1=O	TDP1 cell CPT 9.2µM, DT40 TDP1 no CPT inconclusive
Cc1nnsc1-c1nc2ccccc2[nH]1	ClpP mod 25µM
Cc1nc2ccccc2cc1C(=O)NCc1ccccc1	TDP1 cell CPT inconclusive, DT40 TDP1 no CPT 13µM (no result: TDP1 inh)
Cc1ccc2c(c1)C1CN(C)CCC1N2C(=S)NC(=O)c1ccc(Br)cc1 (stereo not drawn)	TDP1 cell CPT 9.2µM, DT40 TDP1 no CPT inconclusive
Fc1ccc(N2N=C(c3cccs3)CC2c2ccccc2)cc1 (stereo not drawn)	TDP1 inh 12.6µM, DT40 TDP1 no CPT inconclusive (no result: ClpP mod)
Cc1cccc(OCC(=O)N2CCC(c3nc4ccccc4o3)CC2)c1C	TDP1 cell CPT inconclusive, DT40 TDP1 no CPT inconclusive
O=C(Nc1ccc(F)cc1)c1cc2cc3ccc(Cl)cc3nc2o1	none
COc1cccc(-c2noc(-c3ccc(Cl)nc3)n2)c1	TDP1 cell CPT inconclusive (no result: ClpP mod)
CCC(=O)N1CCN(c2nc(-c3ccc(Cl)cc3)cs2)CC1	TDP1 cell CPT 23µM, DT40 TDP1 no CPT 23µM
COc1cccc(OCCn2cc(C(=O)c3ccco3)c3ccccc32)c1	TDP1 cell CPT 16µM, DT40 TDP1 no CPT 16µM
COc1ccc(OC)c(CNC(=O)Cn2nc(C)c3nn(-c4ccc(Cl)cc4)c(C)c3c2=O)c1	TDP1 cell CPT 23.1µM, DT40 TDP1 no CPT 18.4µM
COc1ccc(C(=O)N(CC2CCCO2)C(C(=O)NC2CCCC2)c2ccc(Cl)cc2)cc1OC (stereo not drawn)	TDP1 cell CPT inconclusive, DT40 TDP1 no CPT 18µM
Cc1ccccc1Nc1nnc(SCc2cc(=O)n3ccsc3n2)s1	TDP1 cell CPT inconclusive, DT40 TDP1 no CPT 16.4µM
CCCCC[C@H](C)N1C[C@H](COCc2ccccc2)Oc2cc(N3CC[C@H](N(C)C)C3)ccc2S1(=O)=O	TDP1 cell CPT inconclusive, DT40 TDP1 no CPT 16µM (no result: TDP1 inh)
